Source: the antibiotic and cytotoxicity screens of Wong et al. (2023)
The campaign covered roughly 39,000 compounds. About 3,300 (8.5%) were called active. This excerpt belongs to a sample that is enriched for actives.

tested on: HepG2; test: cytotoxicity call (relative viability < 0.9); conditions: 10 µM

SMILES | cytotoxicity call
Cc1ccc(S(=O)(=O)Nc2cccc3c2O[C@H](CN(C)Cc2ccc(C(F)(F)F)cc2)[C@@H](C)CN([C@@H](C)CO)C3=O)cc1 | inactive
COc1ccc(NC(=O)Nc2ccc3c(c2)CC(=O)N([C@H](C)CO)C[C@@H](C)[C@@H](CN(C)Cc2ccc(C(F)(F)F)cc2)O3)cc1 | active
C[C@@H]1CN([C@H](C)CO)C(=O)c2c(c3ccccc3n2C)-c2ccccc2CO[C@@H]1CN(C)Cc1ccc(C(F)(F)F)cc1 | inactive
COc1ccc(-c2cc(=O)c3c(O)c(OC)c(O[C@H]4O[C@H](CO[C@@H]5O[C@@H](C)[C@H](O)[C@@H](O)[C@H]5O)[C@@H](O)[C@H](O)[C@H]4O)cc3o2)cc1 | inactive
COc1ccccc1CNC(=O)C[C@H]1C[C@H]2c3cc(NC(=O)Nc4ccc(C(F)(F)F)cc4)ccc3O[C@H]2[C@@H](CO)O1 | inactive
C[C@@H]1CN([C@H](C)CO)C(=O)Cc2cc(NS(=O)(=O)c3ccccc3)ccc2O[C@H]1CN(C)Cc1ccc(Cl)c(Cl)c1 | active
COc1ccc(NC(=O)Nc2ccc3c(c2)[C@H]2C[C@H](CC(=O)NCc4ccccn4)O[C@@H](CO)[C@H]2O3)cc1 | inactive
C[C@@H]1CN([C@@H](C)CO)C(=O)c2cc(NS(=O)(=O)c3ccccc3)ccc2O[C@@H](C)CCCCO[C@H]1CN(C)Cc1ccc(C(F)(F)F)cc1 | inactive
C[C@H]1CN([C@@H](C)CO)C(=O)c2cc(NS(=O)(=O)c3ccccc3)ccc2O[C@@H]1CN(C)CC1CC1 | inactive
COc1ccc(NC(=O)N(C)C[C@H]2OCCCC[C@@H](C)Oc3ccc(NC(=O)Nc4ccc(C(F)(F)F)cc4)cc3C(=O)N([C@H](C)CO)C[C@H]2C)cc1 | active
C[C@H](CO)N1C[C@H](C)[C@H](CN(C)Cc2ccc(Cl)c(Cl)c2)Oc2c(NS(=O)(=O)c3cccs3)cccc2C1=O | inactive
COc1ccc(S(=O)(=O)Nc2cccc3c2O[C@H](CN(C)Cc2ccc(-c4ccccc4)cc2)[C@H](C)CN([C@H](C)CO)C3=O)cc1 | inactive
COc1ccc(NC(=O)Nc2cccc3c2O[C@@H](CN(C)CC2CCCCC2)[C@H](C)CN([C@H](C)CO)C3=O)cc1 | inactive
C[C@@H]1CN([C@H](C)CO)C(=O)c2cc(NC(=O)Nc3cccc4ccccc34)ccc2O[C@@H](C)CCCCO[C@@H]1CN(C)C(=O)C1CCCCC1 | inactive
Cc1ccc(S(=O)(=O)N(C)C[C@@H]2OCCCC[C@H](C)Oc3ccc(NS(=O)(=O)c4ccc(F)cc4)cc3C(=O)N([C@H](C)CO)C[C@@H]2C)cc1 | active
C[C@H]1CN([C@@H](C)CO)C(=O)CCCn2nncc2CO[C@@H]1CN(C)C(=O)C1CC1 | inactive
O=C(N[C@H]1CC[C@H](CCNS(=O)(=O)c2ccccc2)O[C@@H]1CO)c1cnccn1 | inactive
Cc1noc(C)c1S(=O)(=O)Nc1ccc2c(c1)CC(=O)N([C@H](C)CO)C[C@H](C)[C@H](CN(C)S(=O)(=O)c1ccc(Cl)cc1)O2 | inactive
OCc1cc(O)c2c(O)c3c(O)cccc3c(O[C@@H]3O[C@H](CO)[C@@H](O)[C@H](O)[C@H]3O)c2c1 | active
C[C@@H]1CN([C@@H](C)CO)C(=O)Cc2cc(NC(=O)NC3CCCCC3)ccc2O[C@H]1CN(C)Cc1ccc(-c2ccccc2)cc1 | inactive
C[C@H](CO)N1C[C@H](C)[C@@H](CN(C)S(=O)(=O)c2ccc(F)cc2)Oc2ccc(NC(=O)Cn3cnnn3)cc2C1=O | inactive

SMILES | cytotoxicity call
Cc1cc(C)c2nnc(SCC(=O)O)n2n1 | inactive
COc1ccc(S(=O)(=O)Nc2cccc3c2O[C@H](CN(C)C(=O)Nc2c(C)noc2C)[C@@H](C)CN([C@H](C)CO)C3=O)cc1 | active
C[C@@H]1CN([C@@H](C)CO)C(=O)c2cccc(NC(=O)Nc3ccc(F)cc3)c2O[C@@H]1CN(C)Cc1ccc(Cl)c(Cl)c1 | inactive
C[C@@H]1CN([C@@H](C)CO)C(=O)c2cc(NS(=O)(=O)c3cn(C)cn3)ccc2O[C@H]1CN(C)S(=O)(=O)c1cccs1 | active
O=C(C[C@@H]1CC=CCCC(=O)OC[C@H](Cc2c[nH]c3ccccc23)NC1=O)N[C@H](CO)Cc1ccccc1 | inactive
Cc1ccc(S(=O)(=O)N(C)C[C@@H]2Oc3cc(C#Cc4ccccc4)ccc3S(=O)(=O)N([C@H](C)CO)C[C@H]2C)cc1 | inactive
C[C@H](CO)N1C[C@H](C)[C@H](CN(C)C(=O)Nc2ccc(C(F)(F)F)cc2)Oc2c(NC(=O)Nc3ccc(F)cc3)cccc2C1=O | inactive
O=C(N[C@@H]1CC(=O)N(C2CC2)C1)C1CCC1 | inactive
C[C@H](CO)N1C[C@H](C)[C@H](CN(C)Cc2ccc(F)cc2)Oc2cc(C#CC3CC3)ccc2S1(=O)=O | inactive
C[C@@H]1CCCCO[C@H](CN(C)C(=O)Nc2ccccc2)[C@@H](C)CN([C@H](C)CO)C(=O)c2cc(NC(=O)Nc3cccc4ccccc34)ccc2O1 | inactive
C[C@H](CO)N1C[C@H](C)[C@H](CN(C)S(=O)(=O)c2ccc(F)cc2)Oc2ccc(NC(=O)c3ccncc3)cc2C1=O | inactive
C[C@H](CO)N1C[C@H](C)[C@@H](CN(C)Cc2ccc(C(=O)O)cc2)Oc2c(NC(=O)C3CC3)cccc2C1=O | inactive
O=C(C[C@H]1C=C[C@@H](NC(=O)Cc2ccccn2)[C@H](CO)O1)NCCCN1CCOCC1 | inactive
C[C@H](CO)N1C[C@H](C)[C@@H](CN(C)Cc2ccccc2)Oc2ccc(NC(=O)Nc3ccc(C(F)(F)F)cc3)cc2CC1=O | active
C[C@H]1CN([C@@H](C)CO)S(=O)(=O)c2ccc(C#Cc3ccc(F)cc3)cc2O[C@H]1CN(C)S(=O)(=O)c1cn(C)cn1 | inactive
COc1ncccc1N | inactive
C[C@@H]1CCCCO[C@@H](CN(C)S(C)(=O)=O)[C@@H](C)CN([C@@H](C)CO)C(=O)c2cc(NS(=O)(=O)c3ccc(F)cc3)ccc2O1 | inactive
COc1ccc(S(=O)(=O)Nc2ccc3c(c2)C(=O)N([C@H](C)CO)C[C@@H](C)[C@@H](CN(C)C(=O)CCC(F)(F)F)OCCCC[C@H](C)O3)cc1 | inactive
C[C@@H]1CN([C@H](C)CO)C(=O)Cc2cc(NC(=O)CCN3CCOCC3)ccc2O[C@H]1CN(C)S(=O)(=O)c1cccs1 | inactive
CCCOc1ccc(S(=O)(=O)NCC[C@@H]2CCCN2C)cc1-c1nc2c(CCC)nn(C)c2c(=O)[nH]1 | inactive
CC(C)NC(=O)N(C)C[C@H]1Oc2ccc(NC(=O)Nc3ccc4c(c3)OCO4)cc2CC(=O)N([C@H](C)CO)C[C@H]1C | inactive

SMILES | cytotoxicity call
COc1ccc2c(c1)OC1c3ccc(OC)cc3OCC21 (stereo unspecified) | inactive
COc1ccc(NC(=O)Nc2ccc3c(c2)[C@H]2C[C@H](CC(=O)N4CCN(C)CC4)O[C@@H](CO)[C@H]2O3)cc1 | inactive
O=C1O[C@H](c2ccccc2)[C@H](c2ccccc2)N2[C@H]1[C@@H](C(=O)Nc1nc3ccccc3s1)[C@]1(C(=O)Nc3ccc(C#CCCO)cc31)[C@H]2c1ccc(OCCO)cc1 | inactive
Cc1noc(C)c1NC(=O)N(C)C[C@@H]1OCCCC[C@H](C)Oc2ccc(NS(=O)(=O)c3ccccc3)cc2C(=O)N([C@@H](C)CO)C[C@H]1C | inactive
COc1ccc(NC(=O)Nc2ccc3c(c2)C(=O)N([C@@H](C)CO)C[C@H](C)[C@H](CN(C)CC2CCCCC2)OCCCC[C@H](C)O3)cc1 | active
COC1=C(OC)C(=O)C(CCCCCCCCCCO)=C(C)C1=O | active
CNC(=O)C[C@H]1Nc2ccccc2NC1=O | inactive
C[C@@H]1CCCCO[C@@H](CN(C)Cc2ccc(C(F)(F)F)cc2)[C@@H](C)CN([C@@H](C)CO)C(=O)c2cc(NC(=O)Nc3ccc(C(F)(F)F)cc3)ccc2O1 | inactive
O=C1c2ccccc2[C@@]2(Cc3ccccc3N(Cc3ccccc3)C2=O)[C@H](c2ccc(CO)cc2)N1Cc1ccccc1C(F)(F)F | inactive
C[C@H](CO)N1C[C@H](C)[C@H](CN(C)Cc2ccc3c(c2)OCO3)Oc2ccc(NC(=O)Nc3cccc4ccccc34)cc2C1=O | inactive
C[C@H](CO)N1C[C@H](C)[C@H](CN(C)C(=O)Nc2ccc(F)cc2)Oc2ncc(-c3cccc(C(F)(F)F)c3)cc2C1=O | inactive
C[C@@H]1CN([C@@H](C)CO)C(=O)Cc2cc(NS(=O)(=O)c3ccc(Cl)cc3)ccc2O[C@H]1CN(C)Cc1ccc(Cl)c(Cl)c1 | inactive
COc1ccccc1CNC(=O)C[C@@H]1CC[C@H]2[C@@H](COC[C@H](O)CN2C(=O)Nc2ccc(F)cc2)O1 | inactive
CCc1nn(CCCN2CCN(c3cccc(Cl)c3)CC2)c(=O)n1CCOc1ccccc1 | active
Cc1ccc(S(=O)(=O)Nc2ccc3c(c2)C(=O)N([C@@H](C)CO)C[C@@H](C)[C@H](CN(C)S(=O)(=O)c2cn(C)cn2)O3)cc1 | inactive
C[C@@H]1O[C@@H](O[C@@H]2[C@@H](O)[C@H](C)O[C@@H](OC[C@H]3O[C@@H](Oc4c(-c5ccc(O)cc5)oc5cc(O)cc(O)c5c4=O)[C@H](O)[C@@H](O)[C@H]3O)[C@@H]2O)[C@H](O)[C@H](O)[C@H]1O | inactive
C[C@@H]1CN([C@@H](C)CO)C(=O)c2cc(NC(=O)C3CCCCC3)ccc2O[C@@H](C)CCCCO[C@@H]1CN(C)C(=O)Nc1ccc(C(F)(F)F)cc1 | inactive
C[C@@H]1CN([C@@H](C)CO)S(=O)(=O)c2ccc(C#CC(C)(C)O)cc2O[C@H]1CN(C)C(=O)C1CCCCC1 | inactive
O[C@@H](Cc1ccccc1)[C@@H](/C=C/C1CC1)N(CC#Cc1ccccc1)Cc1ccccc1Br | inactive
